Experimental data from PubChem BioAssay AID1159580 (chemical genetic matrix, 2015).
Screen size: about 5,500 compounds; about 2,000 (36%) were called active. About 18% were inconclusive and are not listed. Cut-off read from the data, not from the text of the source: active = normalized growth mostly below about 0.91 (no sharp cut-off); inconclusive = no clear call, values can overlap the other calls; inactive = mostly above about 0.92. This is one part of the list.

Assay: chemical genetic growth profiling, strain panel (AID 1159580);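 note: tested at 20 µM; growth read once vehicle control cultures reached saturation at 30 °C; 1 = growth at the plate median or of vehicle wells; lower values mean less growth of the strain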
Conditions: S. cerevisiae deletion strains, growth OD

Measured: normalized growth

CCn1c(=O)c2[nH]c(-c3ccccc3)nc2n(CC)c1=O
inactive: locus YAL040C, strain CLN3, stronger effect = lower value 1 | locus YCL061C, strain MRC1 (second series), stronger effect = lower value 0.997 | locus YDR363W, strain ESC2, stronger effect = lower value 1.01 | locus YER002W, strain NOP16, stronger effect = lower value 1.04 | locus YMR307W, strain GAS1, stronger effect = lower value 0.992 | locus YNL175C, strain NOP13, stronger effect = lower value 1.01 | locus YNL197C, strain WHI3, stronger effect = lower value 1.01 | locus YNL224C, strain SQS1, stronger effect = lower value 1 | locus YOR083W, strain WHI5 (second series), stronger effect = lower value 1.01 | locus YPL055C, strain LGE1, stronger effect = lower value 1 | locus YPL241C, strain CIN2, stronger effect = lower value 1.01
